Targets with a hit are over-represented here; the source holds about 7,900 in all. About 0.6% of all pairs of compound and target were hits. A number with no mark means an inactive call.
Key:
Assay in all cases: log2 fold change, soluble protein after heating vs DMSO (PISA); higher = thermal stabilisation; K562 cells, 10 uM, 30 min; active = over 0.2 and 3.5 SD of the protein, either way, in both replicates (recomputed)
IRAK-1-4 Inhibitor I = compound: C1COCCN1CCN2C3=CC=CC=C3N=C2NC(=O)C4=CC(=CC=C4)[N+](=O)[O-] [IRAK-1-4 Inhibitor I]
Method in brief: (§1)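 Aliquots of K562 cells (2×10^6 cells/mL) treated with 10 μM compound for 30 min were heated for 3 min over 48°C-58°C. After pooling and extraction in PBS with 0.5% NP-40 at 4°C, soluble protein from a 21,000xg, 90 min spin was quantified by TMTpro 16plex LC-MS/MS with channel sums equalised. Thermal stability is expressed against control samples, from duplicates, as a log2 fold change.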

ibrutinib = compound: C=CC(=O)N1CCC[C@@H](n2nc(-c3ccc(Oc4ccccc4)cc3)c3c(N)ncnc32)C1 [ibrutinib]
Method in brief: as §1

[1] = compound: CC(=O)c1cnc2ccc(-c3cc(Cl)c(O)c(Cl)c3)nc2c1N[C@H]1CC[C@H](CN(C)C)CC1
Method in brief: as §1

ralimetinib = compound: CC(C)(C)Cn1c(N)nc2ccc(-c3[nH]c(C(C)(C)C)nc3-c3ccc(F)cc3)nc21 [ralimetinib]
Method in brief: as §1

[2] = compound: CC(C)(O)CC(=O)NCCn1ccc2ncnc(Nc3ccc(Oc4cccc(C(F)(F)F)c4)c(Cl)c3)c21
Method in brief: as §1

[3] = compound: CC(C)C1=C2N=C(C=C(N2N=C1)NCC3=CC=CC=C3)NCCCCCCN
Method in brief: as §1

[4] = compound: CC(C)C[C@@H](C=O)NC(=O)[C@H](CC(C)C)NC(=O)[C@H](CC(C)C)NC(=O)OCc1ccccc1
Method in brief: as §1

pinometostat = compound: CC(C)N(C[C@H]1O[C@@H](n2cnc3c(N)ncnc32)[C@H](O)[C@@H]1O)[C@H]1C[C@@H](CCc2nc3cc(C(C)(C)C)ccc3[nH]2)C1 [pinometostat]
Method in brief: as §1

[5] = compound: CC1=C(C(CC(=O)N1)C2=CC=C(C=C2)C(F)(F)F)C(=O)NC3=C(C=C4C(=C3)C=NN4)F
Method in brief: as §1

[6] = compound: CC1=C(C2=C(C=C1)C(=O)C3=CC=CC=C3N2CCCN)C
Method in brief: as §1

[7] = compound: CC1=C(C=C(C=C1)NC(=O)C2=CC(=CC=C2)C(C)(C)C#N)NC3=CC4=C(C=C3)N=CN(C4=O)C
Method in brief: as §1

[8] = compound: CC1=C(C=C(C=C1)NC(=O)C2=CC(=CC=C2)N(C)C)NC(=O)C3=CC=C(C=C3)O
Method in brief: as §1

[9] = compound: CC1=CC=C(C=C1)SC2=C3C=C(SC3=CN=C2)C(=O)N
Method in brief: as §1

[10] = compound: CC1=NC(=CC=C1)C2=C(N=C(N2)C(C)(C)C)C3=CC4=NC=CN=C4C=C3
Method in brief: as §1

Nexturastat A = compound: CCCCN(Cc1ccc(C(=O)NO)cc1)C(=O)Nc1ccccc1 [Nexturastat A]
Method in brief: as §1

vemurafenib = compound: CCCS(=O)(=O)Nc1ccc(F)c(C(=O)c2c[nH]c3ncc(-c4ccc(Cl)cc4)cc23)c1F [vemurafenib]
Method in brief: as §1

[11] = compound: CCCS(=O)(=O)Nc1ccc(F)c(C(=O)c2c[nH]c3ncc(Cl)cc23)c1F
Method in brief: as §1

[12] = compound: CCCc1cc(C)[nH]c(=O)c1CNC(=O)c1cc(-c2ccnc(N3CCN(C)CC3)c2)cc2c1cnn2C(C)C
Method in brief: as §1

givinostat = compound: CCN(CC)Cc1ccc2cc(COC(=O)Nc3ccc(C(=O)NO)cc3)ccc2c1 [givinostat]
Method in brief: as §1

barasertib = compound: CCN(CCCOc1ccc2c(Nc3cc(CC(=O)Nc4cccc(F)c4)[nH]n3)ncnc2c1)CCOP(=O)(O)O [barasertib]
Method in brief: as §1

UniProt Q9ULV3, sequence (Q9ULV3 whole entry, looked up): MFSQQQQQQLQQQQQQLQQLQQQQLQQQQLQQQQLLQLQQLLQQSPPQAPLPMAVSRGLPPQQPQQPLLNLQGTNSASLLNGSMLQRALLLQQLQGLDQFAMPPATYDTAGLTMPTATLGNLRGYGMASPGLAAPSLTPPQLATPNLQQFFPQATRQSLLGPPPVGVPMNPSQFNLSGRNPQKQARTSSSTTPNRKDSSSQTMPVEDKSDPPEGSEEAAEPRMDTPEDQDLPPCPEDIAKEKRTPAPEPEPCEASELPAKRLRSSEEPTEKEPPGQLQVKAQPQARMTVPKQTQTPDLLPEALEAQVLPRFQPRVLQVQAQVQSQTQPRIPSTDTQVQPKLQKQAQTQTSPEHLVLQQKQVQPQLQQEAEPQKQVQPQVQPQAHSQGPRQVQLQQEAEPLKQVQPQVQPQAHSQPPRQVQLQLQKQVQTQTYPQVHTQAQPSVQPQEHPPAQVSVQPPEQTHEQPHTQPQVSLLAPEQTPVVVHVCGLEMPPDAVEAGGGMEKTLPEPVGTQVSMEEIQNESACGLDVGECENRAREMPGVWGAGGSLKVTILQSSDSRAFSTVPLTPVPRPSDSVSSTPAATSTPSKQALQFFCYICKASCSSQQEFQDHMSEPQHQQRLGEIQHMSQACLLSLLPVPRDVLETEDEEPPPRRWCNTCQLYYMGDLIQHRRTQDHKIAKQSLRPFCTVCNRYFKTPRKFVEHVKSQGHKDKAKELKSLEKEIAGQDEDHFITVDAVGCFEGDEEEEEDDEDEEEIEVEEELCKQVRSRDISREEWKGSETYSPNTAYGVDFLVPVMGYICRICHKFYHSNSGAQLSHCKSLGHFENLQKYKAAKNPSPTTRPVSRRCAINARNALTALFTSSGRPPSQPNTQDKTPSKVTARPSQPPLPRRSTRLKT
UniProt O15182, sequence (O15182 whole entry, looked up): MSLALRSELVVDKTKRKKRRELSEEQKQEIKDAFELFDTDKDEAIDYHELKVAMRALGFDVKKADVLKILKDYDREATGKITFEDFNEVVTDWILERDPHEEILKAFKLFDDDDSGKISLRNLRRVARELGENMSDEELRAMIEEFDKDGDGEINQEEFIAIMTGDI
UniProt Q8N1A6, sequence (Q8N1A6 whole entry, looked up): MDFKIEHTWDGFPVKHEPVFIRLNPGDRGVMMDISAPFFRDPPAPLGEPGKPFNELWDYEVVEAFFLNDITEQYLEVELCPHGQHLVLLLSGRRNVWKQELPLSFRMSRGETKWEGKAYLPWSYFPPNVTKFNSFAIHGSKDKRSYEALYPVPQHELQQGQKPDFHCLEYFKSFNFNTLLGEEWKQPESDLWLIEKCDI
UniProt Q14839, sequence (Q14839 whole entry, looked up): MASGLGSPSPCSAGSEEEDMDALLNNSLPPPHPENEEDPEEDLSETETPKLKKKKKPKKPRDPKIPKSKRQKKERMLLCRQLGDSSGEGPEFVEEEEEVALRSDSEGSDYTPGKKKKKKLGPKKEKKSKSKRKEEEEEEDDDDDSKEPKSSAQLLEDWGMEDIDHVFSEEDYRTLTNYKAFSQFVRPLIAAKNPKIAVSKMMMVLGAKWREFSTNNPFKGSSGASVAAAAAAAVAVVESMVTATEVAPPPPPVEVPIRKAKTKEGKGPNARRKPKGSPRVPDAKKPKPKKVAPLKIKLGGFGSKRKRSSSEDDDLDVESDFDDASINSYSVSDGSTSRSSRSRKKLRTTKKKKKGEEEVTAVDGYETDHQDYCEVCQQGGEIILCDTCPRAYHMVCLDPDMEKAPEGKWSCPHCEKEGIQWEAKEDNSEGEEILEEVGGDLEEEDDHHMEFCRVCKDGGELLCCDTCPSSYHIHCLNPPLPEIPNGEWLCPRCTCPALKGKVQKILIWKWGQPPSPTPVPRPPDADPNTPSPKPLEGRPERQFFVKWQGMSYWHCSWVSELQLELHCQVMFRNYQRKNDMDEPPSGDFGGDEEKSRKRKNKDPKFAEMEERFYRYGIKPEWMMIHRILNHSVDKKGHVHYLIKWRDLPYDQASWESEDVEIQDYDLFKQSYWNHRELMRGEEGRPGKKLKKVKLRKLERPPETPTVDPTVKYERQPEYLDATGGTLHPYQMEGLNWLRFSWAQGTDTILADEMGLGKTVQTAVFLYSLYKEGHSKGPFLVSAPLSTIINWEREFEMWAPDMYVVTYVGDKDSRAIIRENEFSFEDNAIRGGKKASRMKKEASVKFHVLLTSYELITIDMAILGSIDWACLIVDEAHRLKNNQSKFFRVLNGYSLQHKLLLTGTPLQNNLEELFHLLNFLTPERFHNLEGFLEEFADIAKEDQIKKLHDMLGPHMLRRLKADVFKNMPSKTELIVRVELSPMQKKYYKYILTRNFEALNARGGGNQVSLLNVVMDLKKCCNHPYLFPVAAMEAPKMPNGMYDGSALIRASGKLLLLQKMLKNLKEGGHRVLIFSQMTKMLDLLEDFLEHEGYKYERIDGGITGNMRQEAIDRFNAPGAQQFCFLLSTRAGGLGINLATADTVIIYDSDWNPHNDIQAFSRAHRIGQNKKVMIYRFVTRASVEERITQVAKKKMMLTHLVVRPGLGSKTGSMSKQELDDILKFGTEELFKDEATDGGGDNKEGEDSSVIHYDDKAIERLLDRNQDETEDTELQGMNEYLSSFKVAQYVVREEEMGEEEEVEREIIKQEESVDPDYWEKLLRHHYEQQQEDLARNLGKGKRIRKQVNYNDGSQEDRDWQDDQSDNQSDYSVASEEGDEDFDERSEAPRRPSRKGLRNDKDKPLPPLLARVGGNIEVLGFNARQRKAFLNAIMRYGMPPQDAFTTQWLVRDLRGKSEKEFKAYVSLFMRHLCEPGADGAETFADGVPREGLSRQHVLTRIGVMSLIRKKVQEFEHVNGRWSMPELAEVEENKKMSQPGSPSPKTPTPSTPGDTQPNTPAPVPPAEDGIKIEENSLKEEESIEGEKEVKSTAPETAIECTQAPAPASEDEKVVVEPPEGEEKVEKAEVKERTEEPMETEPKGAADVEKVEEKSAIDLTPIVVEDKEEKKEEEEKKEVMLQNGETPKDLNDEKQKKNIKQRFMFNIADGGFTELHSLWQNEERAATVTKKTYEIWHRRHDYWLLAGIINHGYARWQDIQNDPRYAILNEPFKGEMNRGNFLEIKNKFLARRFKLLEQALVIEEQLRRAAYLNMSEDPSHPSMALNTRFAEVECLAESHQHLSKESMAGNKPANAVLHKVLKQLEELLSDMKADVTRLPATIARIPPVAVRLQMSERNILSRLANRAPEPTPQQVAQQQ
UniProt P15954, sequence (P15954 whole entry, looked up): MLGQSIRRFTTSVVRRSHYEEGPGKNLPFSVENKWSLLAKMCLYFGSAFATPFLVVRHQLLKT
UniProt Q8N4Q1, sequence (Q8N4Q1 whole entry, looked up): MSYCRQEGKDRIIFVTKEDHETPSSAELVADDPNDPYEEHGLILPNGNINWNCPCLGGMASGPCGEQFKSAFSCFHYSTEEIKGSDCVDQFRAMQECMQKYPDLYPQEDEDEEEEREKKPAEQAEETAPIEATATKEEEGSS
UniProt P23786, sequence (P23786 whole entry, looked up): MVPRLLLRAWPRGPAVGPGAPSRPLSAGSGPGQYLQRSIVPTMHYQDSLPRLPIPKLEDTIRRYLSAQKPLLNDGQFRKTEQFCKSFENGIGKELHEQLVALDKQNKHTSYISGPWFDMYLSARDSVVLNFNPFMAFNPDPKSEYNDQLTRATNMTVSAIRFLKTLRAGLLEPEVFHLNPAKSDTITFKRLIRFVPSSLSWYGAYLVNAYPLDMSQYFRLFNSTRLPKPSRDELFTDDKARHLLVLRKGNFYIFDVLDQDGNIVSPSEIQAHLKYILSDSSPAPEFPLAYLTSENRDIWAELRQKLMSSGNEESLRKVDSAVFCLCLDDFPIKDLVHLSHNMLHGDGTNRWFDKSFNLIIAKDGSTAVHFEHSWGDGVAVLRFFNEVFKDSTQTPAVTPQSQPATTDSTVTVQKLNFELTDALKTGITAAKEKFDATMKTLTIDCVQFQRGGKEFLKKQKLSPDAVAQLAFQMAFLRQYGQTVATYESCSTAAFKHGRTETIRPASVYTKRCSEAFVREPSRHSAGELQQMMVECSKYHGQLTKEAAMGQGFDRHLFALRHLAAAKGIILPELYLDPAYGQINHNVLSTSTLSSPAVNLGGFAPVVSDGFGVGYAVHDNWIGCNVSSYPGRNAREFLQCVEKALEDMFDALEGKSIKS

CPT2 (UniProt P23786) gave a log2 fold change (IRAK-1-4 Inhibitor I) of 0.101, a log2 fold change (ibrutinib) of 0.095 and a log2 fold change [1] of 0.201. For the same target, the log2 fold change (ralimetinib) was -0.079, the log2 fold change [2] was -0.704 (active) and the log2 fold change [3] was -0.488. For the same target, the log2 fold change [4] was 0.16, the log2 fold change (pinometostat) was -0.145 and the log2 fold change [5] was -0.051. For the same target, the log2 fold change [6] was 0.256, the log2 fold change [7] was 0.313 and the log2 fold change [8] was -0.105. For the same target, the log2 fold change [9] was 0.035, the log2 fold change [10] was 0.019 and the log2 fold change (Nexturastat A) was -0.417. It also gave a log2 fold change (vemurafenib) of 0.042, a log2 fold change [11] of 0.007 and a log2 fold change [12] of 0.016. For the same target, the log2 fold change (givinostat) was 0.474 and the log2 fold change (barasertib) was 0.013.
For CHCHD4 isoform 2 (UniProt Q8N4Q1), the log2 fold change (IRAK-1-4 Inhibitor I) was 0.056, the log2 fold change (ibrutinib) was 0.003 and the log2 fold change [1] was 0.096. The log2 fold change (ralimetinib) was -0.003, the log2 fold change [2] was 0.002 and the log2 fold change [3] was 0.075. The log2 fold change [4] was 0.03, the log2 fold change (pinometostat) was -0.024 and the log2 fold change [5] was -0.011. For the same target, the log2 fold change [6] was -0.18, the log2 fold change [7] was 0.373 and the log2 fold change [8] was 0.001. The log2 fold change [9] was 0.157, the log2 fold change [10] was -0.035 and the log2 fold change (Nexturastat A) was -0.026. For the same target, the log2 fold change (vemurafenib) was -0.015, the log2 fold change [11] was 0.412 and the log2 fold change [12] was -0.063. It also gave a log2 fold change (givinostat) of 0.029 and a log2 fold change (barasertib) of -0.024.
Target CHD4 isoform 2 (UniProt Q14839) has a log2 fold change (IRAK-1-4 Inhibitor I) of -0.198, a log2 fold change (ibrutinib) of -0.106 and a log2 fold change [1] of -0.215. The log2 fold change (ralimetinib) was 0.112, the log2 fold change [2] was -0.067 and the log2 fold change [3] was -0.313 (active). For the same target, the log2 fold change [4] was 0.045, the log2 fold change (pinometostat) was 0.07 and the log2 fold change [5] was 0.013. It also gave a log2 fold change [6] of -0.057, a log2 fold change [7] of 0.011 and a log2 fold change [8] of -0.028. For the same target, the log2 fold change [9] was 0.062, the log2 fold change [10] was -0.014 and the log2 fold change (Nexturastat A) was 0.087. The log2 fold change (vemurafenib) was 0.068, the log2 fold change [11] was 0.116 and the log2 fold change [12] was 0.101. It also gave a log2 fold change (givinostat) of 0.154 and a log2 fold change (barasertib) of 0.121.
CIZ1 (UniProt Q9ULV3) showed a log2 fold change (IRAK-1-4 Inhibitor I) of 0.013, a log2 fold change (ibrutinib) of -0.03 and a log2 fold change [1] of -0.044. For the same target, the log2 fold change (ralimetinib) was 0.056, the log2 fold change [2] was -0.056 and the log2 fold change [3] was 0.035. The log2 fold change [4] was 0.053, the log2 fold change (pinometostat) was -0.02 and the log2 fold change [5] was -0.02. The log2 fold change [6] was -0.248 (active), the log2 fold change [7] was -0.02 and the log2 fold change [8] was -0.027. The log2 fold change [9] was -0.022, the log2 fold change [10] was 0.059 and the log2 fold change (Nexturastat A) was 0.011. The log2 fold change (vemurafenib) was -0.018, the log2 fold change [11] was -0.007 and the log2 fold change [12] was -0.033. It also gave a log2 fold change (givinostat) of 0.017 and a log2 fold change (barasertib) of 0.001.
CETN3 (UniProt O15182) gave a log2 fold change (IRAK-1-4 Inhibitor I) of 0.031, a log2 fold change (ibrutinib) of -0.022 and a log2 fold change [1] of -0.006. It also gave a log2 fold change (ralimetinib) of -0.075, a log2 fold change [2] of 0.035 and a log2 fold change [3] of -0.038. For the same target, the log2 fold change [4] was 0.039, the log2 fold change (pinometostat) was 0.016 and the log2 fold change [5] was -0.002. For the same target, the log2 fold change [6] was -0.18, the log2 fold change [7] was 0.001 and the log2 fold change [8] was 0.012. The log2 fold change [9] was -0.099, the log2 fold change [10] was -0.102 and the log2 fold change (Nexturastat A) was -0.01. For the same target, the log2 fold change (vemurafenib) was -0.056, the log2 fold change [11] was -0.164 and the log2 fold change [12] was -0.116. It also gave a log2 fold change (givinostat) of 0.008 and a log2 fold change (barasertib) of 0.043.
Target CNOT1 (UniProt A5YKK6) has a log2 fold change (IRAK-1-4 Inhibitor I) of -0.07, a log2 fold change (ibrutinib) of -0.024 and a log2 fold change [1] of -0.029. For the same target, the log2 fold change (ralimetinib) was 0.028, the log2 fold change [2] was -0.063 and the log2 fold change [3] was -0.101. For the same target, the log2 fold change [4] was 0.039, the log2 fold change (pinometostat) was 0.027 and the log2 fold change [5] was 0.009. It also gave a log2 fold change [6] of 0.063, a log2 fold change [7] of 0.016 and a log2 fold change [8] of -0.007. For the same target, the log2 fold change [9] was -0.027, the log2 fold change [10] was 0.014 and the log2 fold change (Nexturastat A) was 0.062. For the same target, the log2 fold change (vemurafenib) was 0.044, the log2 fold change [11] was 0.046 and the log2 fold change [12] was 0.013. It also gave a log2 fold change (givinostat) of 0.044 and a log2 fold change (barasertib) of 0.044.
In the case of C4orf33 (UniProt Q8N1A6), the log2 fold change (IRAK-1-4 Inhibitor I) is reported as 0.038, the log2 fold change (ibrutinib) is reported as 0.137 and the log2 fold change [1] is reported as -0.049. The log2 fold change (ralimetinib) was -0.073, the log2 fold change [2] was 0.005 and the log2 fold change [3] was -0.076. It also gave a log2 fold change [4] of 0.032, a log2 fold change (pinometostat) of 0 and a log2 fold change [5] of -0.01. The log2 fold change [6] was -0.03, the log2 fold change [7] was -0.101 and the log2 fold change [8] was 0.04. It also gave a log2 fold change [9] of 0.049, a log2 fold change [10] of -0.049 and a log2 fold change (Nexturastat A) of 0.018. It also gave a log2 fold change (vemurafenib) of -0.01, a log2 fold change [11] of -0.082 and a log2 fold change [12] of 0.07. The log2 fold change (givinostat) was 0.055 and the log2 fold change (barasertib) was 0.03.
For COX7C (UniProt P15954), the log2 fold change (IRAK-1-4 Inhibitor I) was -0.013, the log2 fold change (ibrutinib) was 0.057 and the log2 fold change [1] was -0.013. It also gave a log2 fold change (ralimetinib) of 0.301, a log2 fold change [2] of 0.041 and a log2 fold change [3] of 0.184. It also gave a log2 fold change [4] of 0.074, a log2 fold change (pinometostat) of 0.092 and a log2 fold change [5] of 0.022. It also gave a log2 fold change [6] of 0.009, a log2 fold change [7] of -0.057 and a log2 fold change [8] of -0.187. The log2 fold change [9] was -0.01, the log2 fold change [10] was 0.088 and the log2 fold change (Nexturastat A) was 0.027. The log2 fold change (vemurafenib) was -0.018, the log2 fold change [11] was -0.085 and the log2 fold change [12] was 0.143. It also gave a log2 fold change (givinostat) of -0.271 and a log2 fold change (barasertib) of 0.061.
